According to the supplement of paper PMC11624193, “Coupling cellular drug-target engagement to downstream pharmacology with CeTEAM” (Nature Communications, 2024):
Unmarked numbers belong to inactive results.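 The calls were made as follows: active = log2 fold change beyond 2 SD from the library mean after excluding viability outliers; inactive = within 2 SD.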

The molecules below were run against PARP1 L713F-nLuc biosensor (HCT116) (UniProt P09874) (assay: PARP1 L713F-nLuc/akaLuc ratio relative to DMSO control (biosensor stabilization) (fold change); higher = more PARP1 biosensor stabilization (target engagement / stabilizer), active = hit call of the paper). Settings: stock concentration (mM; final µM = stock mM x 1): 10; 24 h.
Chain of PARP1 L713F-nLuc biosensor (HCT116) (P09874 whole entry L713F, looked up): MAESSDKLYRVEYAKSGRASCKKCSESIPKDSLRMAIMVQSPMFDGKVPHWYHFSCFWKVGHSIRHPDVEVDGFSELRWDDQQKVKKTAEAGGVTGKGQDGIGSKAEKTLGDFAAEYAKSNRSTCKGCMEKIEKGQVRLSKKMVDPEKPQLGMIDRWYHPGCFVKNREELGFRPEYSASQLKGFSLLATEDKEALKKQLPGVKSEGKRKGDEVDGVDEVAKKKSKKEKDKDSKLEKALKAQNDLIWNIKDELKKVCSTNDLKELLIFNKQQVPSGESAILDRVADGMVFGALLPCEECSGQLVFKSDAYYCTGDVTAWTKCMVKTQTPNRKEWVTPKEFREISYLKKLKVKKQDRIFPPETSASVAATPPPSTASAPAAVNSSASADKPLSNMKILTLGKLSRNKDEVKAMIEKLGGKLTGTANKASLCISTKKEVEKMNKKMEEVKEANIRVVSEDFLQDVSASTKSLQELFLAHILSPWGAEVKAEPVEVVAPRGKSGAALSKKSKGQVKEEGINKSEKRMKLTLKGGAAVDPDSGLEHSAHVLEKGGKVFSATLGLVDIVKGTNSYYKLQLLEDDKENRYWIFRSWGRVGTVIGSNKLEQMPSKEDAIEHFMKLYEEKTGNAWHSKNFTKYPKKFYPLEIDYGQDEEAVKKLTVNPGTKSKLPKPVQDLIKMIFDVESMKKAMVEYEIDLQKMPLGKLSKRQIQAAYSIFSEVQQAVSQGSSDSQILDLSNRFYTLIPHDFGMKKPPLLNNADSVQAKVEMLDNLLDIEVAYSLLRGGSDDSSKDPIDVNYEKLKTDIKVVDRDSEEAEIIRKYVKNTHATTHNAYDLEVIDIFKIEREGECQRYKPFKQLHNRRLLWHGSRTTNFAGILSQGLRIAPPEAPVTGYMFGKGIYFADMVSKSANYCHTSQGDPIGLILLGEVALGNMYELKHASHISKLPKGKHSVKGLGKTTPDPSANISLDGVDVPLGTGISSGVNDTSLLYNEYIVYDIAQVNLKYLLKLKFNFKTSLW
In the case of Clc1ccc(Nc2nnc(Cc3ccncc3)c3ccccc23)cc1 [Vatalanib (PTK787) 2HCl], the “PARP1 L713F-nLuc/akaLuc ratio” value is reported as 0.831. COc1cc(CCc2cc(NC(=O)c3ccc(N4CC(C)NC(C)C4)cc3)n[nH]2)cc(OC)c1 (configuration not stated) was tested, and the “PARP1 L713F-nLuc/akaLuc ratio” value was 0.745. For Cc1ccc2[nH]c3c(c2c1)CCCC3C(N)=O (configuration not stated), the “PARP1 L713F-nLuc/akaLuc ratio” value was 1.25. COc1cc2nccc(Oc3ccc(NC(=O)NC4CC4)c(Cl)c3)c2cc1C(N)=O [Lenvatinib (E7080)] was tested, and the “PARP1 L713F-nLuc/akaLuc ratio” value was 0.673. For CN1CCN(c2nc(C3=C(c4c[nH]c5ccccc45)C(=O)NC3=O)c3ccccc3n2)CC1 [Sotrastaurin], the “PARP1 L713F-nLuc/akaLuc ratio” value was 1.31. With O=C1/C(=C/c2ccc(O)c(Br)c2)CN(Cc2ccccc2)C/C1=C\c1ccc(O)c(Br)c1 the “PARP1 L713F-nLuc/akaLuc ratio” value was 0.985. With Cc1nn(C)cc1-c1nc2c(N3CCN(Cc4ccc(Cl)cc4)CC3)c(Cl)cnc2[nH]1 the “PARP1 L713F-nLuc/akaLuc ratio” value was 0.979.
